SW480 rereplic – inducers of DNA re-replication in SW480 colon cancer cells; SW480 DNA re-replication, Hoechst DNA content imaging, 48 h; actives 1.8% (n = 340,000); Potency, µM (top dose mostly 46.1 µM), for inactives: at the top dose re-replication activation, most hits filed as activators; also: % of control where 0% means no effect; nearly all actives have a fitted effect of over 55% in size
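Hoechst fluorescence of nuclei (405 nm excitation, 500-530 nm emission) measured by plate-scanning imager after 48 hr compound exposure at 37 C; re-replication scored as increased number of nuclei with elevated intensity.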
KB-3-1 tox – KB-3-1 parental cell cytotoxicity; KB-3-1 viability, CellTiter-Glo ATP luminescence, 72 h; Potency, µM (titrated, usually from 46.1 µM), hits mostly cytotoxic; actives 1.4% (n = 400,000); AID 1347075; also: % is scaled to controls: 0 for no effect and ±100 for the full control effect; nearly all actives have a fitted effect of over 60% in size
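Parental KB-3-1 adenocarcinoma cells in phenol-red-free DMEM with 10% FBS were pin-treated with compounds at several concentrations, incubated 72 h at 37 °C, and viability read by CellTiter-Glo luminescence; concentration-effect curves were fitted after normalization.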
MCF10A rerep – induces DNA re-replication in MCF 10a normal breast cells. actives 2.9% (n = 350,000). Potency, µM (highest dose often 46.1 µM), without a hit: at the highest dose activity, positive = re-replication, actives largely listed as activators. AID 624296. MCF 10A DNA re-replication, Hoechst nuclear intensity, 48 h; also: % of control where 0% means no effect; nearly all actives have a fitted effect of over 50% in size
KB-V1 cytotox – kills drug-selected multidrug resistant KB-V1 cells | KB-V1 MDR cells viability, CellTiter-Glo, 72 h | Potency, µM (series often up to 46.1 µM), hits mostly cytotoxic | actives 3.4% (n = 400,000); also: % is scaled to controls: 0 for no effect and ±100 for the full control effect; nearly all actives have a fitted effect of over 60% in size
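KB-V1, DMEM (no phenol red) + 10% FBS; cpd pin-transferred, titration series; 72 h, 37 degrees C; CellTiter-Glo, luminescence. Data normalized, curve-fit.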
ELG1 repair inh – inhibitors of ELG1-dependent DNA repair in HEK293T cells; HEK293T ELG1-luciferase reporter, luminescence, 16 h; DNA damage induced by 5-fluorouridine; Potency, µM (titrated, usually from 46.1 µM), without a hit: top-dose activity change, negative = inhibition, usual class: inhibitors; actives 2.3% (n = 330,000); AID 504467; also: % is scaled to controls: 0 for no effect and ±100 for the full control effect; nearly all actives have a fitted effect of over 55% in size
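Luminescence from the luciferase reporter, measured 30 min after ONE-Glo reagent at room temperature, was the read-out. Beforehand, 2,000 cells per well were exposed for 16 hr at 37 °C to 5-fluorouridine together with compound or vehicle.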
ELG1 FLuc counter – luciferase inhibition in cell-free luciferin readout for ELG1 hits; shares compounds with ELG1 repair inh; cell-free firefly luciferase luminescence counter-screen, ViewLux; Potency, µM (highest dose often 46.1 µM), inactives show at the highest dose activity change, negative = inhibition, usual class: inhibitors; actives 3% (n = 350); AID 624247; also: % is scaled to controls: 0 for no effect and ±100 for the full control effect
ELG1-Luc inh – human ELG1 repair inhibition, luciferase-tagged ELG1 confirmation; actives 68% (n = 670); HEK293T ELG1-luciferase levels, luminescence; cells co-treated with 5-fluorouridine; Potency, µM (top dose mostly 46.1 µM), without a hit: at the top dose activity change, negative = inhibition, most hits filed as inhibitors; shares compounds with ELG1 repair inh; also: % is scaled to controls: 0 for no effect and ±100 for the full control effect; nearly all actives have a fitted effect of over 55% in size
ELG1-Luc MMS – confirmation of human ELG1 repair inhibitors, MMS stimulated; actives 53% (n = 670); AID 624249; Potency, µM (highest dose often 46.1 µM), inactives show at the top dose activity change, negative = inhibition, usual class: inhibitors; shares compounds with ELG1 repair inh; HEK293T luciferase-tagged ELG1 level, MMS stimulated; also: % is scaled to controls: 0 for no effect and ±100 for the full control effect; nearly all actives have a fitted effect of over 60% in size
ELG1 5-FU – confirmation of ELG1 repair inhibitors: viability with 5FU; shares compounds with ELG1 repair inh; 670 tested, under 10 active; cell viability with 5-FU, ELG1-dependent repair; Potency, µM (titrated, usually from 46.1 µM), for inactives: top-dose activity change, negative = viability loss, usual class: cytotoxic;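 also: ELG1-luc HEK293T cells cotreated with 5-fluorouridine at 10 µM final; viability measured 16 h after compound addition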
ELG1 MMS viab – confirmation of ELG1 repair inhibitors: viability with MMS. shares compounds with ELG1 repair inh. Cell viability with MMS, ELG1-dependent DNA repair. Potency, µM (series often up to 46.1 µM), without a hit: at the highest dose activity change, negative = viability loss, hits mostly cytotoxic. actives 33% (n = 670). AID 624251;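 also: ELG1-luc HEK293T cells co-treated with 10 µM MMS; viability read 16 h after compound addition; % is scaled to controls: 0 for no effect and ±100 for the full control effect; nearly all actives have a fitted effect of over 60% in size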
Cell viab unstim – counter-screen for ELG1 repair inhibitors: unstimulated cell viability. shares compounds with ELG1 repair inh. cell viability counter-screen, unstimulated, luminescence. Potency, µM (titrated, usually from 45.9 µM), for inactives: at the top dose activity change, negative = loss of viability, hits mostly cytotoxic. actives 8% (n = 900);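 also: compound exposure lasted 16 hours before reading; % is scaled to controls: 0 for no effect and ±100 for the full control effect; nearly all actives have a fitted effect of over 55% in size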
FLuc biochem – firefly luciferase inhibition counter-screen | shares compounds with ELG1 repair inh | purified firefly luciferase, luminescence counter-screen | Potency, µM (top dose mostly 57.5 µM), for inactives: top-dose activity, negative = inhibition, most hits filed as inhibitors | actives 10% (n = 350) | AID 624253; also: % is scaled to controls: 0 for no effect and ±100 for the full control effect
An asterisk follows results filed as active; i = inactive; ? = inconclusive; · = no result shown; ! = repeats disagree; [ ] = another dose, or the depositor's remark. Hits are enriched below; roughly 8.1% of the tested compounds scored in any of these assays. Calls follow the shape of the dose curve; as a rule, active = well fitted curve in the direction sought with a large enough effect; inconclusive = small, poorly fitted or top-dose-only effect, or another doubt; inactive = no such curve, though single readings can be large; an effect the other way counts as inactive or inconclusive. Potency is read from the fitted curve at half-maximal effect.

SMILES	SW480 rereplic	KB-3-1 tox	MCF10A rerep	KB-V1 cytotox	ELG1 repair inh	Cell viab unstim	others
CCOc1ccc(NC(=S)N2CCN(S(=O)(=O)c3ccccc3)CC2)cc1	?	i	-4.5%	i	-1.5%	·
CCOc1cc(C(=O)Nc2cccc(OCC(=O)N3CCOCC3)c2)cc(OCC)c1OCC	-13.1%	i	-12.6%	i	2.06µM*	-17.7%	ELG1-Luc inh=8.88µM*;ELG1-Luc MMS=?;ELG1 5-FU=6.1%;ELG1 MMS viab=-0.4%
COc1cc(C2=CN(Cc3ccccc3)CCC2=O)cc(OC)c1OC	2.9%	?	0.1%	?	?	·
O=C(CN1C(=O)COc2ccc(S(=O)(=O)N3CCCC3)cc21)N1CCN(c2ccc(Cl)cc2)CC1	·	i	·	?	·	·
O=S(=O)(c1cc(F)ccc1F)N1CCN(c2ncnc3ccccc23)CC1	18.4µM*	5.17µM*	5.8µM*	9.2µM*	4.61µM*	?	ELG1-Luc inh=6.28µM*;ELG1-Luc MMS=2.23µM*;ELG1 5-FU=-14.3%;ELG1 MMS viab=2.5µM*
O=C(COC(=O)c1cnccn1)c1ccc(Br)cc1	-0.6%	i	0.6%	?	5.6%	·
O=C(c1ccco1)N1CCN(C(=O)c2ccco2)CC1	·	i	·	i	·	·
CCOc1ccccc1N1CC(C(=O)Nc2cc(S(=O)(=O)N3CCOCC3)ccc2OC(C)C)CC1=O (configuration not stated)	-24.6%	i	6.6%	i	·	·
Cc1cscc(C)c1=S	·	i	·	i	·	·
CCCCn1c(C)nc2cc(S(=O)(=O)N3CCOCC3)ccc21	3.8%	i	-0.2%	i	22.1%	·
O=C(Nc1cc(Cl)ccc1N1CCCC1)C1=NN(c2ccccc2)C(=O)CC1	-0.1%	i	?	i	?	·
Cc1cc(C(=O)NNc2ccc(F)cc2)no1	-9.2%	?	13µM*	i	2.91µM*	0.5%	ELG1-Luc inh=-4.6%;ELG1-Luc MMS=19.0%;ELG1 5-FU=-8.1%;ELG1 MMS viab=-2.2%
Cc1ccc(S(=O)(=O)NCc2ccccc2)cc1C(=O)N1CCCC(C(F)(F)F)C1 (configuration not stated)	3.1%	i	8.2%	?	-0.3%	·
Oc1ccc(C[C@H]2CN([C@@H](Cc3cccc(O)c3)CN3CCC[C@@H]3CN3C(=S)NC[C@@H]3Cc3ccccc3)C(=S)N2CC2CCCCC2)cc1	·	?	·	i	·	·
COC(=O)c1ccc(OCC2c3cc(OC)c(OC)cc3CCN2C(C)=O)cc1 (configuration not stated)	3.7%	i	4.2%	?	6.51µM*	?	ELG1 FLuc counter=29.1%;ELG1-Luc inh=9.97µM*;ELG1-Luc MMS=?;ELG1 5-FU=?;ELG1 MMS viab=?;FLuc biochem=-16.3%
CCN(CC)CCCNC(=O)c1nn(C)c2c1CS(=O)(=O)c1ccccc1-2	·	i	·	i	·	·
N#Cc1c2ccc(OCC(N)=O)cc2n2ccccc12	10.1%	?	22.0%	i	19.6%	·
COc1cccc2oc(-c3ccccc3)cc(=O)c12	·	·	·	·	·	?
COc1cc(-c2cc(C(=O)Nc3cccc(C(C)=O)c3)c3ccccc3n2)cc(OC)c1OC	1.9%	?	?	20.6µM*	1.64µM*	?	ELG1-Luc inh=0.705µM*;ELG1-Luc MMS=11.2µM*;ELG1 5-FU=?;ELG1 MMS viab=-9.8%
COc1ccc(S(=O)(=O)N2CCN(C(=O)C3CC(=O)N(c4ccccc4F)C3)CC2)cc1OC (configuration not stated)	3.6%	i	5.7%	?	·	·
Cc1ccc(NC(=O)CCC(=O)NNS(=O)(=O)c2ccccc2)cc1C	-1.3%	i	5.4%	?	0.5%	·
CN(C)c1ccc(-c2n[nH]c(=S)n2-c2ccccc2)cc1	-10.5%[1.84 µM]	i	20.6%	i	3.0%	·
Cc1ccc(C2=Nc3ccccc3N(CC(=O)Nc3cccc(F)c3)C(=O)C2)cc1C	·	i	·	i	·	·
O=S(=O)(NCC(c1ccco1)N1CCCCC1)c1ccccc1C(F)(F)F (configuration not stated)	-0.5%	i	3.2%	i	-5.3%	·
COc1cc(C(=O)Nc2ccccc2C(=O)Nc2ccccn2)cc(OC)c1OC	23.1µM*	8.2µM*	?	6.51µM*	2µM*	?	ELG1-Luc inh=3.53µM*;ELG1-Luc MMS=12.5µM*;ELG1 5-FU=?;ELG1 MMS viab=?
SMILES	SW480 rereplic	KB-3-1 tox	MCF10A rerep	KB-V1 cytotox	ELG1 repair inh	Cell viab unstim	others
S=C(Nc1ccc(Br)cc1Cl)N1CCCC1	-1.7%	·	0.4%	·	-7.6%	·
Cc1cc(-n2c(C)nc3ccccc3c2=O)ccc1NC(=O)c1ccc([N+](=O)[O-])cc1	·	i	·	i	·	·
COc1ccccc1NC(=O)c1cc2c(CO)cnc(C)c2oc1=Nc1ccc(OC)c(OC)c1	-11.8%	i	-3.6%	i	2.91µM*	?	ELG1-Luc inh=0.888µM*;ELG1-Luc MMS=?;ELG1 5-FU=?;ELG1 MMS viab=?
O=c1cc(-c2ccccc2)oc2ccc(Br)cc12	-4.9%	i	?	i	?	-13.8%
CC(C)C[C@@H](CN1CCC[C@H]1CN1C(=O)C(=O)NC[C@@H]1Cc1ccccc1)N1C[C@H](Cc2ccccc2)N(CC2CCCCC2)C(=O)C1=O	·	?	·	i	·	·
COc1cc2c(cc1OC)-c1cc(N3CCc4ccccc43)nc(=O)n1CC2	-1.4%	?	?	i	?	?	ELG1-Luc inh=2.81µM*;ELG1-Luc MMS=26.1%;ELG1 5-FU=?;ELG1 MMS viab=?
Cn1c(=O)c2c(ncn2CC(=O)OCCCC(=O)c2ccc(Br)cc2)n(C)c1=O	-14.6%	i	-10.3%	i	?	?	ELG1 FLuc counter=-2.9%;ELG1-Luc inh=?;ELG1-Luc MMS=2.5µM*;ELG1 5-FU=-2.2%;ELG1 MMS viab=2.23µM*;FLuc biochem=2.1%
